Data on 19 molecules can be found in PubChem BioAssay (EPA / NIEHS).

For orientation: AC50 means the midpoint of the concentration-response curve, whichever way the signal moves.

Inconclusive results are not listed. A structure can be active in one record and inactive in another. Calls of active or inactive are those of the source. The calls were made as follows: active = hit-call score of the fitted dose curve at least 0.9, where 1 is the maximum; inconclusive = response in the unintended direction; inactive = score below 0.9.

human Phosphodiesterase 4A1 (PDE4A1), PDE4A (gene 5141), sequence (P27815 whole entry, looked up): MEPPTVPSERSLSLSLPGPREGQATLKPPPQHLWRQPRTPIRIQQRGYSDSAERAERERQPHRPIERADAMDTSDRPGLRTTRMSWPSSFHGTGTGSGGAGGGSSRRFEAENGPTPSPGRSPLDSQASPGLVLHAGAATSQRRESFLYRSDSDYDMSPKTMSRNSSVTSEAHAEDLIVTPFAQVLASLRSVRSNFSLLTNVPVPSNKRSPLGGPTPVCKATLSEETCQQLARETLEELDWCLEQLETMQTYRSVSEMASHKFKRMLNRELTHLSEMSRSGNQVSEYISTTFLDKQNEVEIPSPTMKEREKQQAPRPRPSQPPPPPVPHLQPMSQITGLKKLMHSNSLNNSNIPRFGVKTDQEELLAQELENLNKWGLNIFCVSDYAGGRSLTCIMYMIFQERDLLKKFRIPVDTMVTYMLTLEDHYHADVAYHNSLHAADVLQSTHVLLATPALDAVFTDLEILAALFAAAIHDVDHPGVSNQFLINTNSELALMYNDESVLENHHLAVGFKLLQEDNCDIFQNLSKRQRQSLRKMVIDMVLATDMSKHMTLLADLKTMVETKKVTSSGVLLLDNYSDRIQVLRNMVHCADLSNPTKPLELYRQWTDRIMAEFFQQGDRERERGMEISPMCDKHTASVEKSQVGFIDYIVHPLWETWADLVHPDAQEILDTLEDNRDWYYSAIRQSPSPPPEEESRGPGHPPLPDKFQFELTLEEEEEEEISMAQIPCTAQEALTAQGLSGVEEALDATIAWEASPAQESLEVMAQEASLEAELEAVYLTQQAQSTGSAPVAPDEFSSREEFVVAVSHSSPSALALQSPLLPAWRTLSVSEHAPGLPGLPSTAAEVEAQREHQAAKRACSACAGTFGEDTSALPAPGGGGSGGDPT
human Matrix Metalloproteinase-9 (MMP9), MMP9 (gene 4318), sequence (P14780 whole entry, looked up): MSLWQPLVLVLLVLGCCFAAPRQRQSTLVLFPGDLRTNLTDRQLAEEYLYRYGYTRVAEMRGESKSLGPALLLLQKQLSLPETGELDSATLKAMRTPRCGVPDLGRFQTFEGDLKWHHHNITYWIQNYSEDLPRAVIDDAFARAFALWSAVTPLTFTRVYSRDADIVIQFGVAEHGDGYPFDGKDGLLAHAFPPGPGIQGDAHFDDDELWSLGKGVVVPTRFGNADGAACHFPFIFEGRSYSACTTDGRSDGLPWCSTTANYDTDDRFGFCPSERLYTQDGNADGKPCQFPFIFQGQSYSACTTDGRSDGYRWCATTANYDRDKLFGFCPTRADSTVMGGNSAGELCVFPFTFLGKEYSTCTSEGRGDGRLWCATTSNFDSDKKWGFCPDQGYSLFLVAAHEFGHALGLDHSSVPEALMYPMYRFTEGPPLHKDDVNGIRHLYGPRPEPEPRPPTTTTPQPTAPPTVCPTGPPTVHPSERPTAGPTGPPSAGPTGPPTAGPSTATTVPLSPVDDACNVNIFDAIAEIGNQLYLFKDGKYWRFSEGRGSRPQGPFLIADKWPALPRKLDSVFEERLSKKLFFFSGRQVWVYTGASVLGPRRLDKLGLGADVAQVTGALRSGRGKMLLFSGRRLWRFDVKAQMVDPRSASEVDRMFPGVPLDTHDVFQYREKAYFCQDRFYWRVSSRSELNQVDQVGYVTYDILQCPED
human Matrix Metalloproteinase-7 (MMP7), MMP7 (gene 4316), sequence (P09237 whole entry, looked up): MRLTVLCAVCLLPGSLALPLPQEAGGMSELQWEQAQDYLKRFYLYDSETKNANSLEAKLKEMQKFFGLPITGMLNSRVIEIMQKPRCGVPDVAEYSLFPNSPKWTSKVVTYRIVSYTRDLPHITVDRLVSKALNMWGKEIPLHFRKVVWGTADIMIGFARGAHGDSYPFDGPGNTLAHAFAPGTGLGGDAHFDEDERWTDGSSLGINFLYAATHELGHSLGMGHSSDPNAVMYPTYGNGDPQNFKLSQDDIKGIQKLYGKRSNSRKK
human Matrix Metalloproteinase-3 (MMP3), MMP3 (gene 4314), sequence (P08254 whole entry, looked up): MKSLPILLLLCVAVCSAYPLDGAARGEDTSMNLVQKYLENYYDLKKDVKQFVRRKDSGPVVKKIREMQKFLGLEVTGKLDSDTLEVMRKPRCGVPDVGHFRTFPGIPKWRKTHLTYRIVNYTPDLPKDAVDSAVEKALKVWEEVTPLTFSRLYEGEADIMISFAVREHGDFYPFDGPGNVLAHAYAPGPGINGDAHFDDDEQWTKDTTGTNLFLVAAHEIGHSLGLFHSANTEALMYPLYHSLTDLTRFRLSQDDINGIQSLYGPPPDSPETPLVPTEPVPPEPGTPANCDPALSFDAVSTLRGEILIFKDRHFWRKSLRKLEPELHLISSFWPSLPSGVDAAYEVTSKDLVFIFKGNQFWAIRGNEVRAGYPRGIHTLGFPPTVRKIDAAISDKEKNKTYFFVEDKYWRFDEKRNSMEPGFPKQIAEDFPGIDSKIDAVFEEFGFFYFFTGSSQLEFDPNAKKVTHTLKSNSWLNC

One assay has as its target human Matrix Metalloproteinase-7 (MMP7), MMP7 (gene 4316) (UniProt P09237). Description: NVS_ENZ_hMMP7: NovaScreen (NVS) Enzymatic Assay for human Matrix Metalloproteinase-7 (MMP7) (AID 2283183). Summed up: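 Cell-free fluorescence enzymatic assay read 1 h after compound addition, activity loss analyzed against DMSO. Primary duplicate testing at 25 uM; compounds meeting threshold rerun in singleton concentration-response up to 50 uM.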
For the molecule `CNC(=S)S`, the call was inactive. Still for that read-out and setting: for `N#Cc1cc(Br)c(O)c(Br)c1` the value was “inactive”; for `COc1nc(C)nc(NC(=O)NS(=O)(=O)c2ccccc2CCC(F)(F)F)n1`, “inactive”. As to `COc1ccc(C(c2ccc(OC)cc2)C(Cl)(Cl)Cl)cc1`, the result was inactive. On to `CCOP(=S)(OCC)SCn1c(=O)oc2cc(Cl)ccc21`, for which the molecule was called inactive.

The target of a further assay is human Matrix Metalloproteinase-3 (MMP3), MMP3 (gene 4314) (UniProt P08254). Description: NVS_ENZ_hMMP3: NovaScreen (NVS) Enzymatic Assay for human Matrix Metalloproteinase-3 (MMP3) (AID 2283185). Summed up:
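Cell-free recombinant human MMP3 activity, fluorescence intensity read 1 h after dosing. Primary screen duplicate at 25 uM, actives retested in concentration series; loss of signal vs DMSO baseline.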
As for `CNC(=S)S`, the molecule was classed as inactive. Consider `CO/C=C(/C(=O)OC)c1ccccc1Oc1cc(Oc2ccccc2C#N)ncn1`, for which the call was inactive.

Take `O=C(O)c1nc(Cl)ccc1Cl`: the molecule was classed as inactive. Regarding `N#Cc1nn(-c2c(Cl)cc(C(F)(F)F)cc2Cl)c(N)c1S(=O)C(F)(F)F` (configuration not stated), the molecule was called inactive.

As to `COC(=O)C=C(C)OP(=O)(OC)OC`, the molecule was called inactive.

In a further assay the target is human Matrix Metalloproteinase-9 (MMP9), MMP9 (gene 4318) (UniProt P14780). The assay can be described thus: NVS_ENZ_hMMP9: NovaScreen (NVS) Enzymatic Assay for human Matrix Metalloproteinase-9 (MMP9) (AID 2283190).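 Also: cell-free recombinant MMP9 protease activity read by fluorescent substrate signal; active means inhibition seen as loss of fluorescence signal versus DMSO.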 Summed up:
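Extracted enzyme, fluorescent substrate, 1 h post-dose read. Single conc 25 uM in duplicate, then concentration series for actives. Activity = signal loss relative to DMSO negative control.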
Consider `CCOC(=O)CC(SP(=S)(OC)OC)C(=O)OCC` (configuration not stated), for which the molecule was called inactive.

On to `CC1COC(Cn2cncn2)(c2ccc(Oc3ccc(Cl)cc3)cc2Cl)O1` (configuration not stated), for which the molecule was classed as inactive. With `CCCCNC(=O)n1c(NC(=O)OC)nc2ccccc21`, the result was inactive.

In the case of `COc1ccc(C(c2ccc(OC)cc2)C(Cl)(Cl)Cl)cc1`, the outcome was inactive. Take `C=CCC1=C(C)C(OC(=O)C2C(C=C(C)C)C2(C)C)CC1=O` (configuration not stated): the AC50 is 0.793 µM (active).

The next assay concerns the target human Phosphodiesterase 4A1 (PDE4A1), PDE4A (gene 5141) (UniProt P27815). The assay can be described thus: NVS_ENZ_hPDE4A1: NovaScreen (NVS) Enzymatic Assay for human Phosphodiesterase 4A1 (PDE4A1) (AID 2283191). Summed up:
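Cell-free recombinant human PDE4A1 with fluorescent substrate; product separated by electrophoretic mobility shift, 1 h. Screened at 25 uM, then up to 50 uM in concentration-response; loss of signal fitted against DMSO.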
`COc1nc(NC(C)C)nc(NC(C)C)n1`: the AC50 was 13.4 µM (active). Take `CCCN(CCC)c1c([N+](=O)[O-])cc(S(N)(=O)=O)cc1[N+](=O)[O-]`: the molecule was classed as inactive. In the case of `CO/C=C(/C(=O)OC)c1ccccc1Oc1cc(Oc2ccccc2C#N)ncn1`, the AC50 was 14 µM (active) and the result was inactive. Turning to `CCOC(=O)CC(SP(=S)(OC)OC)C(=O)OCC` (configuration not stated), the result was inactive.

Take `CON(C)C(=O)Nc1ccc(Cl)c(Cl)c1`: the AC50 was 3.85 µM (active). For the molecule `CCNc1nc(Cl)nc(NCC)n1`, the AC50 is 8.46 µM (active).

Regarding `CCNc1nc(Cl)nc(NC(C)C)n1`, the AC50 was 1.22 µM (active). Turning to `CCOP(=S)(OCC)SCn1c(=O)oc2cc(Cl)ccc21`, the AC50 was 9.57 µM (active).

The next assay deals with cAMP-dependent protein kinase catalytic subunit alpha (Homo sapiens) (UniProt P17612). Description: NVS_ENZ_hPKA: NovaScreen (NVS) Enzymatic Assay for human Protein Kinase A (PKA) (AID 2283192). Summed up:
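Recombinant human PKA with specific fluorescent substrate, product separated by electrophoretic mobility shift, read 1 h after dosing. Primary screen at 25 uM in duplicate; actives then run in concentration-response up to 50 uM, activity relative to DMSO.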
Regarding `CNC(=S)S`, the outcome was inactive. For the molecule `N#Cc1nn(-c2c(Cl)cc(C(F)(F)F)cc2Cl)c(N)c1S(=O)C(F)(F)F` (configuration not stated), the call was inactive. The same measure, in the same setting: in the case of `COc1nc(C)nc(NC(=O)NS(=O)(=O)c2ccccc2Cl)n1` it was “inactive”.
